Results taken from PubChem BioAssay (NCI).
Where “and” joins values, the source holds several entries; their conditions need not be identical. Identical values can stand only once. The panel holds about 83,000 compounds, 20% with a hit somewhere; the sample as a whole holds those more often.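 Values shown are percent growth following 48 h exposure of cells in 96-well plates to a single concentration of compound; below 10 was considered active.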 Calls of active or inactive are those of the source.

These compounds were tested on MDA-MB-435 melanoma (assay: NCI-60 one-dose screen, 48 h (100 = growth as untreated, 0 = no growth, -100 = all killed)). Conditions: 10 µM unless noted.
With `CCN1CCN(CCNc2nccc(-c3c(-c4cccc(O)c4)nc4sccn34)n2)S1(=O)=O` the growth was 20% (inactive) and 11% (inactive). In the case of `CCCCCCCCCCCCCCCc1cc(O)ccc1N`, the growth is reported as 99.4% (inactive) and 87.2% (inactive). `CN1CCN(c2ccc3nc(-c4c(N)c5c(F)cccc5[nH]c4=O)[nH]c3c2)CC1` was tested, and the growth was 26.6% (inactive) and 16.1% (inactive). In the case of `OCCN1CCN(CCCN2c3ccccc3Sc3ccc(Cl)cc32)CC1`, the growth is reported as -11.6% (active) and 26.5% (inactive). `NC(=S)NS(=O)(=O)c1ccc(N)cc1` was tested, and the growth was 104% (inactive). With `COc1cc(C(=O)N/N=C/c2ccc(N(C)C)cc2)cc(OC)c1OC` the growth was -11.9% (active). In the case of `OC(CSc1ccccc1)CN1CCN(c2cccc(Cl)c2)CC1` (stereo not drawn), the growth is reported as 114% (inactive) and 93.6% (inactive). For `COc1cc(Nc2nc3ccccc3nc2NS(=O)(=O)c2ccc(NC(=O)c3ccc(C)c(OC)c3)cc2)cc(OC)c1`, the growth was 68.3% (inactive) and 3.11% (active). With `O=C(Nc1cccc(-n2ccc3c(NC(=O)c4ccccc4)nccc32)c1)c1ccc(Cl)c(C(F)(F)F)c1` the growth was -59% (active) and 54.9% (inactive). `CC(C(=O)O)n1cc(C#N)c(=O)[nH]c1=O` (stereo not drawn) was tested, and the growth was 94.8% (inactive) and 106% (inactive). In the case of `CC1=NN(c2ccccc2)C(=O)C1C(=O)c1ccccc1` (stereo not drawn), the growth is reported as 104% (inactive). For `CCOC(=O)c1c(C)oc(C)c(C(=O)OCC)c1=O`, the growth was 111% (inactive) and 108% (inactive). `NC(=O)NO` was tested, and the growth was 98.5% (inactive) and 74.4% (inactive). `C1CCCCNCCC1` was tested, and the growth was 94.6% (inactive). With `OC1CCC(Oc2cccc3cnc(Nc4ccc5nc[nH]c5c4)nc23)CC1` (stereo not drawn) the growth was 12.3% (inactive) and 58.4% (inactive). With `CC(C)CNC(=O)c1ccccc1C(=O)NC1(C(=O)NCC(C)C)CCCC1` the growth was 101% (inactive) and 105% (inactive). For `C=C1C(=O)O[C@H]2[C@H]1CC/C(COC(=O)NC1CCC(O)CC1)=C\CC[C@@]1(C)O[C@@H]21` (stereo partly drawn), the growth was 58.4% (inactive) and 54.8% (inactive). For `O=C(O)C1C2C=CC(C2)C1C(=O)O` (stereo not drawn), the growth was 101% (inactive) and 19.1% (inactive) and 100% (inactive). `CCN(CC)CCCC(C)N(Cc1ccccc1)CC(O)c1ccc(Cl)cc1` (stereo not drawn) was tested, and the growth was 116% (inactive) and 107% (inactive). With `CC(=O)NC(Cc1ccccc1)C(=O)Oc1ccc2ccccc2c1` (stereo not drawn) the growth was 119% (inactive) and 107% (inactive). With `O=C(Oc1cccc(OC(=O)c2ccccc2)c1)c1ccccc1` the growth was 113% (inactive) and 99.8% (inactive). For `CC(C)(C)c1ccc(O)c(CNC2CCCCC2)c1`, the growth was 97.9% (inactive) and 96.6% (inactive). With `Cc1cccc(/C=C\C(=O)c2ccccc2)c1` the growth was 98.4% (inactive) and 88.5% (inactive). `Cc1nnc(NC/C=C/c2ccccc2)s1` was tested, and the growth was 110% (inactive) and 108% (inactive). For `Clc1ccc(NC(Nc2ccc(Cl)cc2)C(Cl)(Cl)Cl)cc1`, the growth was 62.9% (inactive) and 97.7% (inactive). For `COc1ccccc1NC(=O)OCC#CCOC(=O)Nc1ccccc1OC`, the growth was 95.2% (inactive) and 75.5% (inactive). `O=C1NC(=O)C2(CCc3ccccc32)N1` (stereo not drawn) was tested, and the growth was 107% (inactive) and 129% (inactive). For `CC(C)Cc1ccc(C(C)C(=O)NCc2ccc(Cn3c(=O)sn(CCCCl)c3=O)cc2)cc1` (stereo not drawn), the growth was 101% (inactive) and -83.6% (active). With `Cn1cnc([N+](=O)[O-])c1Sc1ncnc2nc[nH]c12` the growth was 33.7% (inactive) and 35.7% (inactive). For `CCCCCCCCCCCCOc1ccccc1C=O`, the growth was 98.3% (inactive). `Nc1cc2c(cc1N)-c1ccccc1C2` was tested, and the growth was 91.6% (inactive) and 94.1% (inactive). With `C[N+](C)(C)CN1C(=O)c2ccccc2C1=O` the growth was 97.6% (inactive). `Nc1ncnc2c1ncn2C1CC(O)C(CO)O1` (stereo not drawn) was tested, and the growth was 105% (inactive) and 107% (inactive). `Cc1ccc(S(=O)(=O)Nc2nc3ccccc3nc2Nc2ccc3nsnc3c2)cc1` was tested, and the growth was 36.3% (inactive) and 66.4% (inactive). `CN(Cc1ccccc1)Cc1ccccc1` was tested, and the growth was 105% (inactive). In the case of `COc1cc(C(=O)c2ccc3c(c2)OCO3)cc(OC)c1OC`, the growth is reported as -19.5% (active) and -21.3% (active). `CCN(CC)CCOc1ccc(/C=N/Nc2nc3c([nH]2)c(=O)n(C)c(=O)n3C)cc1` was tested, and the growth was 104% (inactive) and 105% (inactive). `O=[N+]([O-])c1ccc(Oc2ccccc2)cc1` was tested, and the growth was 101% (inactive) and 131% (inactive).
